High-throughput results as filed in PubChem BioAssay.
The list is not random: actives were taken first. Their share in the collection is about 3.8%.
CR mimetic SO: reduction of superoxide in aged yeast, primary screen, HTS; S. cerevisiae aged cells, superoxide DHE fluorescence; stronger effect = lower value; superoxide response (% of plate mean), % at 10 µM; 330,000 compounds, 0.18% hits;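 active = superoxide response under a set limit, about three screen SD below normal, cut at about 65% in these data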;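 also: yeast aged for seven days with compound at 30 °C before DHE staining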
FAS TE block: FAS thioesterase domain inhibitors, primary screen, biochemical, fluorescence intensity, uHTS; Fatty acid synthase (Homo sapiens), P49327; inhibition, % at 15 µM; AID 602261, 2012; 360,000 compounds, 0.67% hits; recombinant FAS-TE, OMFH fluorogenic substrate, fluorescence endpoint;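 active = compounds whose normalised, plate-corrected inhibition of enzyme fluorescence in the single-dose primary screen is 50% or more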
aDG glyco act: activators of alpha-DG glycosylation, primary screen, uHTS, Pro5-aDG cells, AlphaScreen. alpha-DG glycosylation AlphaScreen (IIH6); 0% Pro5, 100% B10-LARGE cell signal. activation, % at 10 µM. 360,000 compounds, 0.22% hits;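 active = activation of at least 8% versus controls, or a plate z-score of at least 8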;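 also: Pro5 are CHO cells carrying HIG-tagged alpha-DG that lacks glycosylation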
Mot1-301 SUMO: yeast Mot1-301 growth rescue at high temperature, primary screen, SUMOylation pathway inhibitor project, S. cerevisiae, ATP luminescence, 38.5C. S. cerevisiae Mot1-301 growth rescue; percent above DMSO median, 100 means doubled. growth rescue, % at 18.8 µM. 320,000 compounds, 1% hits;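 active = every valid replicate shows activation above 250% relative to neutral control wells; inactive = the rest, any valid replicate at or below 250%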
MPTP block: mitochondrial permeability transition pore inhibitors, primary screen, biochemical, isolated mouse mitochondria, absorbance. Ca2+ swelling absorbance, 30 min. inhibition, % at 10 µM. 360,000 compounds, 1.4% hits;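 active = inhibition of 50% or more, scaled per plate between neutral and stimulator controls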
H9c2 protect: cardioprotection against H2O2-induced cell death, primary screen, uHTS, H9c2 cells, ATPLite luminescence | protection from H2O2 cell death, % at 20 µM | AID 588492, 2011 | H9c2 cardiomyocytes, H2O2 injury protection, 2 h | 360,000 compounds, 0.63% hits;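 active = compounds giving at least 50% protection of heart cells from peroxide-induced death in the single-dose screen, raw or plate-pattern-corrected value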
MPTP counter: fluorescence retest of MPTP screen hits in isolated mitochondria, single concentration; inhibition, % at 10 µM; shares compounds with MPTP block; 5,000 compounds, 78% hits; membrane potential, Rhodamine 123 fluorescence; in the data active = inhibition above about 22%
MPTP swell DR: mitochondrial permeability transition pore inhibitors, dose response, biochemical, absorbance, uHTS hits. isolated mitochondria swelling. shares compounds with MPTP block. 780 compounds, 58% hits. IC50, µM; in the data active = IC50 below about 20 µM
MPTP cs DR: fluorescent counter-screen in isolated mitochondria, dose response, counter-screen for MPTP inhibitor project, biochemical, fluorescence, uHTS hits. shares compounds with MPTP block. isolated mitochondria counterscreen, fluorescence read-out. IC50, µM. 780 compounds, 49% hits; in the data active = IC50 below about 80 µM
A number is an active result; – = inactive; · = not tested or not shown.

SMILES | CR mimetic SO | FAS TE block | aDG glyco act | Mot1-301 SUMO | MPTP block | H9c2 protect | MPTP counter | others
O=C(COc1ccc(F)cc1Br)Nc1ccccc1N1CCCC1 | · | – | – | · | – | – | ·
CCOc1cc(Br)cc(/C=N/NC(=O)c2cccnc2)c1O | – | – | – | – | – | – | ·
CCCCn1nnnc1C(c1ccccc1)N1CCN(c2cc(C)ccc2C)CC1 (stereo not given) | · | – | – | · | – | · | ·
COCC(=O)Nc1cc([N+](=O)[O-])ccc1OC | – | – | – | – | – | – | ·
CCSc1nnc(NC(=O)c2ccc(Br)s2)s1 | – | – | – | – | – | – | ·
COCC(=O)O[C@]1(CCN(C)CCCc2nc3ccccc3[nH]2)CCc2cc(F)ccc2[C@@H]1C(C)C | – | – | – | – | 93 | – | –
CCCCn1c(N)c(N(CCOC)C(=O)CCCc2cccs2)c(=O)[nH]c1=O | – | – | – | – | – | – | ·
Cc1ccc(CC(=O)NCCc2ccc(S(N)(=O)=O)cc2)cc1 | – | – | – | – | – | – | ·
O=C(COc1ccc2ccccc2c1)Nc1cccc(C(=O)Nc2ccccc2C(=O)O)c1 | – | – | – | – | 79.0 | – | 57.0
CCC1CCCCN1Cc1c(O)ccc2c(=O)c(-c3ccccc3OC)coc12 (stereo not given) | – | – | – | – | – | – | ·
O=[N+]([O-])c1cccc(N=Nc2ccc(O)cc2O)c1 | · | – | – | · | 84 | – | 73
CC(CCC(=O)O)C1CCC2C3CC(O)C4CC(O)CC[C@]4(C)C3CCC12C (stereo not given in full) | · | – | – | · | – | – | ·
Cc1ccc(Oc2cc([N+](=O)[O-])cc3c2C(=O)Nc2ccccc2O3)cc1 | – | – | – | – | 56.2 | – | 28.6
CC1(C)CC(=O)C(C(C2=C(O)CC(C)(C)CC2=O)c2ccc(Br)s2)C(=O)C1 (stereo not given) | – | – | – | – | 73.1 | – | 79.6
Cc1nn(-c2ccccc2)c(N2CCCC2)c1/C=N/NC(=O)c1cc(-c2ccccc2)nc2ccccc12 | – | – | – | – | – | – | ·
Nc1nc(Cl)cc(N2CCCC2)n1 | – | – | – | – | – | – | ·
O=C1C2CCCCN2C(=O)N1CCCCN1CCN(c2cccc(Br)c2)CC1 (stereo not given) | – | – | – | – | – | – | ·
Cc1cc(C(=O)Nn2c(-c3ccc(Br)cc3)nc3ccccc3c2=O)ccc1[N+](=O)[O-] | – | – | – | – | 67 | – | 87
CCc1cc(=S)n2c([nH]c3ccccc32)c1C#N | – | – | – | · | 101 | – | 68
O=C(Nc1ccncc1)Nc1cccc(C(F)(F)F)c1 | – | – | – | – | 81 | – | 99
O=C(/C(=C/c1ccc(Cl)cc1)c1nc2ccccc2[nH]1)c1ccccc1 | – | – | – | – | 91.2 | – | 87.3
COc1ccc(O)c(CN2CC3CCC(CC3)C2)c1 | · | – | – | · | – | – | ·
COc1ccc(C2c3c(ccc4ccccc34)Oc3ncn4nc(-c5ccco5)nc4c32)cc1OC (stereo not given) | – | – | – | – | – | – | ·
O=C(CSc1nc2ccccc2o1)Nc1nc2c(s1)CCCC2 | · | – | – | · | 83.6 | – | 64.3
Cc1cccc(C)c1-n1c(C)cc(/C=N/NC(=O)CSc2ncccn2)c1C | – | – | – | – | 88.6 | – | – | MPTP swell DR=–;MPTP cs DR=49.6
SMILES | CR mimetic SO | FAS TE block | aDG glyco act | Mot1-301 SUMO | MPTP block | H9c2 protect | MPTP counter | others
CN1OC[C@@H]2CN[C@H](c3ccc(-c4cccc(F)c4)cc3)C[C@@H]21 | · | – | – | · | – | – | ·
O=C(Nc1ccc(NS(=O)(=O)c2ccccc2)cc1)c1cccnc1 | – | – | – | – | – | – | ·
O=C(Nc1nc(-c2ccc(Cl)cc2)cs1)NC1CCCCC1 | – | – | – | – | 92.5 | – | 88.0
CCOc1ncccc1C(=O)OCC(=O)NCc1ccc2c(c1)OCO2 | – | – | – | – | – | – | ·
CC(C)(C)C(=O)Nc1ccc(/C=C/C(=O)c2ccco2)cc1 | – | – | – | – | – | – | ·
O=C(CCN1C(=O)/C(=C/c2cccc(Br)c2)SC1=S)Nc1cccnc1 | – | – | – | – | 52 | – | – | MPTP swell DR=–;MPTP cs DR=20
COC(=O)C1=C(C)N(Cc2ccccc2)C(=NCc2cccc(C(F)(F)F)c2)N[C@H]1c1cccc(F)c1 | · | – | – | – | 80.1 | – | –
COc1ccc(S(N)(=O)=O)cc1C(=O)OCC(=O)N1CC(=O)Nc2ccccc21 | · | – | – | · | – | – | ·
O=C(Nc1ccccc1)Nc1nc(-c2ccc(F)cc2)cs1 | – | – | – | – | 91.9 | – | 86.0
CCN=C1S/C(=C\c2cc(OCC)c(O)cc2Br)C(=O)N1CC | – | – | – | – | 66.9 | – | 70.6
Cc1ccc(OCCC(=O)OCC(=O)NCCNC(=O)COC(=O)CCOc2ccc(C)cc2)cc1 | · | – | – | · | – | – | ·
O=C(Nc1ccc(OC(F)F)cc1)Nc1cccc(C(F)(F)F)c1 | – | – | – | – | 86 | – | 63
O=C(NCC(c1ccco1)N1CCCC1)c1cn(-c2ccccc2)nc1-c1ccc(F)cc1 (stereo not given) | · | – | – | · | – | – | ·
CC1(C)CC(=O)C(=Cc2cn(CCC#N)nc2-c2ccc(F)cc2)C(=O)C1 | – | – | – | – | 63 | – | 41
O=C(NCCNC(=O)c1cc(OCC(F)(F)F)ccc1OCC(F)(F)F)Nc1cccc(C(F)(F)F)c1 | – | – | – | · | 72 | – | 88
CCN1CCN(Cc2ccc(NC(=O)Nc3ccc(SC)cc3)cc2)CC1 | – | – | – | – | 52.5 | – | – | MPTP swell DR=–;MPTP cs DR=–
CC(C)(C)NC(=O)Nc1ccc(Br)cc1 | – | – | – | – | 57.8 | – | 76.8
Cc1cc(S(=O)(=O)NCc2ccncc2)c(C)cc1Br | – | – | – | – | 60 | – | 88
O=C1CCN(Cc2ccccc2)C=C1c1ccc(Br)cc1 | – | – | – | – | – | – | ·
